From PubChem BioAssay (EPA / NIEHS)
The source holds several records for some structures; these can differ, active in one and inactive in another. The source made the active and inactive calls. The calls were made as follows: active = hit-call score of the fitted dose curve at least 0.9, where 1 is the maximum; inactive = score below 0.9.

Test: CEETOX_H295R_ESTRADIOL: CeeTox H295R High-throughput Steroidogenesis Assay for Estradiol (AID 2283440);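 also: estradiol secreted into medium quantified by LC-MS/MS after dansyl derivatisation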
Conditions: actives raise or lower the signal
Experimental: CEETOX_H295R is a cell-based, multiplexed-readout assay that uses H295R, a human adrenal gland cell line, with measurements taken at 48 hours after chemical dosing in a 96-well plate.CEETOX_H295R_ESTRADIOL is one of 23 assay component(s) measured or calculated from the CEETOX_H295R assay. It is designed to make measurements of hormone induction, a form of inducible reporter, as detected with absorbance signals by HPLC-MS-MS technology.Data from the assay component CEETOX_H295R_ESTRADIOL was analyzed into 1 assay endpoint. This assay endpoint, CEETOX_H295R_ESTRADIOL, was analyzed with bidirectional fitting relative to DMSO as the negative control and baseline of activity. […] To generalize the intended target to other relatable targets, this assay endpoint is annotated to the steroid hormone intended target family, where the subfamily is estrogens.
Cell culture and media preparation procedures were conducted in accordance with OECD Test No. 456 guidelines, with minor modifications. H295R cells (ATCC CRL-2128) were expanded for 5 passages and frozen in batches in liquid nitrogen. Prior to the steroidogenesis assay, H295R cells were thawed and passed at least 4 times. The maximum passage was 10. Cells were maintained in a 1:1 mixture of DMEM/F12 supplemented with 5ml/L ITS+ Premix (BD Bioscience) and 12.5 ml/L Nu-Serum (BD Bioscience). After seeding cells into 96-well plates at 50-60% confluency, cells were allowed to adhere overnight. Prior to chemical testing, culture medium was replaced with 175 uL medium containing 10 uM forskolin to stimulate steroidogenesis for 48 hours. Following prestimulation, forskolin medium was replaced with medium containing test chemical solubilized in DMSO (ensuring a final concentration of 0.1% DMSO). Test chemicals were incubated for 48 hours, then the medium was removed and split into 2 vials containing approximately 75uL each, and stored at -80 C prior to hormone analysis. For steroid quantification, media samples were shipped to OpAns, LLC (Durham, NC) on dry ice, and samples were thawed to room temperature prior to liquid-liquid extraction. Steroid hormones were extracted from media samples using methyl tertbutyl ether (MTBE). An extra derivatization with dansyl chloride was included for estrogen (estrone and estradiol) detection only. Steroid hormones were separated by HPLC, eluted using a reverse phase C18 gradient with electrospray positive ionization, followed by quantification by tandem mass spectrometry (MS/MS). Data were acquired on a MassHunter Workstation Acquisition version B03.01 (Agilent Technologies, Inc.) and processed using MassHunter Quantitative Analysis for QQQ. Accuracy was determined for each hormone analyte from 3 standards to determine upper and lower limits of quantification (ULOQ and LLOQ, respectively) using a 7-point standard curve. Precision and accuracy of the extraction and quantification methods were calculated as the percent relative standard deviation (%RSD) of the spiked standards and percent spiked standard recovered, respectively. […] Test medium was removed following chemical exposure, and cell viability was evaluated in the same wells by MTT. MTT procedures were as follows: after removal of test medium, 500 uL of 0.5 mg/ml of 3-[4,5-dimethylthiazol-2-y]2,5-diphenyltetrazoliumbromide solution was added to the cells. Following a 4-hour incubation at 37 C and 5% CO2 to allow formazan-crystal formation, the MTT solution was removed and blue formazan salt crystals were solubilized using 500uL anhydrous isopropanol with shaking for 20 minutes. Absorbance was read at 570 and 650nm using a Packard Fusion microplate reader. Background correction of absorbance units was used to determine percent change relative to controls. […] When a test chemical reduced cell viability to 20% - 70%, the test chemical was diluted 10-fold and re-evaluated, but if cell viability was <20%, then the test chemical was diluted 100-fold and re-evaluated. […]

| SMILES | outcome | AC50 |
| --- | --- | --- |
| CCOC(=O)C(Cl)Cc1cc(-n2nc(C)n(C(F)F)c2=O)c(F)cc1Cl (configuration not stated) | inactive | – |
| CC(C)Oc1cc(-n2nc(C(C)(C)C)oc2=O)c(Cl)cc1Cl | inactive | – |
| Oc1ccccc1-c1ccccc1 | inactive | 32 µM (active) |
| CCNc1nc(Cl)nc(NCC)n1 | inactive | – |
| COP(=S)(OC)Oc1nc(Cl)c(Cl)cc1Cl | inactive | – |
| CCNc1nc(Cl)nc(NC(C)C)n1 | inactive | – |
| C=CC1(C)OC(=O)N(c2cc(Cl)cc(Cl)c2)C1=O (configuration not stated) | inactive | – |
| CCCCNC(=O)n1c(NC(=O)OC)nc2ccccc21 | inactive | – |
| CC1=C(C(=O)Nc2ccccc2)SCCO1 | – | 21.2 µM (active) |
| CNC(=S)S | inactive | – |
| COc1nc(NC(C)C)nc(NC(C)C)n1 | – | 6.99 µM (active) |
| CCOP(=S)(OCC)SCn1c(=O)oc2cc(Cl)ccc21 | – | 1.23 µM (active) |
| CCOc1cc(Oc2ccc(C(F)(F)F)cc2Cl)ccc1[N+](=O)[O-] | – | 1.78 µM (active) |
| CC1COC(Cn2cncn2)(c2ccc(Oc3ccc(Cl)cc3)cc2Cl)O1 (configuration not stated) | inactive | – |
| N#CC(CCc1ccc(Cl)cc1)(Cn1cncn1)c1ccccc1 (configuration not stated) | inactive | – |
| Cc1c(F)c(F)c(COC(=O)C2C(/C=C(\Cl)C(F)(F)F)C2(C)C)c(F)c1F (configuration not stated) | inactive | – |
